In the supplement of paper PMC11219838:

The compounds below were run on Caenorhabditis elegans dauer (daf-2(e1370)) (assay: proportion of mobile C. elegans dauer larvae relative to DMSO control (fraction of DMSO control); higher = more viable, less nematicidal, active = 0.63 or less; extreme values may be limits of the assay). Conditions: 60 µM; 5 days; temperature: 20 °C.
Method: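 DODA library (846 commercial 1,3,4- and 1,2,4-oxadiazole compounds plus commercial nematicide controls) screened at a single dose of 60 µM (0.6% DMSO) in 96-well plates, two biological replicates. Read-outs: C. elegans N2 L1 survival/reproduction score at day 6, 20 °C (0: 0-10 worms, 1: 11-20, 2: 21-50, 3: >50, 4: overgrown/starved). C. elegans daf-2 dauer, D. dipsaci and M. hapla J2 mobility at day 5, 20 °C, and P. penetrans mobility at day 5, 20 °C, each relative to DMSO controls. M. hapla egg hatching at day 12, 25 °C, relative to the mean of 8 DMSO wells on the same plate.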

Structure (SMILES) | proportion of mobile C. elegans dauer larvae
COc1ccc(-c2noc(-c3cc(C)ccc3C)n2)cc1 | 1 (inactive)
O=C(CSc1nnc(-c2ccccc2)o1)Nc1ccc2ccccc2c1 | 1 (inactive)
COc1ccc(-c2nnc(SCc3ccc(Cl)cc3Cl)o2)cc1 | 1 (inactive)
c1coc(-c2nc(-c3cccs3)no2)c1 | 1 (inactive)
Cc1ccccc1CSc1nnc(-c2ccccc2Cl)o1 | 1 (inactive)
COc1ccc(-c2nnc(SCc3cccc(C#N)c3)o2)cc1 | 1 (inactive)
Cc1ccccc1-c1nnc(SCc2ccccc2Cl)o1 | 1 (inactive)
Cc1cccc(-c2noc(-c3ccc(Cl)cc3)n2)c1 | 1 (inactive)
Clc1ccc(-c2noc(COc3ccccc3Cl)n2)cc1 | 1 (inactive)
CC(=O)Nc1ccc(-c2nnc(SCc3ccccc3)o2)cc1 | 1 (inactive)
Cc1ccc(-c2noc(-c3ccc(Br)o3)n2)s1 | 1 (inactive)
Brc1cccc(-c2noc(-c3ccc4c(c3)OCO4)n2)c1 | 1 (inactive)
O=C(CSc1nnc(-c2ccc(Cl)cc2Cl)o1)Nc1ccccn1 | 1 (inactive)
Cc1ccc(NC(=O)CSc2nnc(-c3ccco3)o2)cc1Cl | 1 (inactive)
Cc1cnnn1-c1ccc(-c2nc(-c3ccc(Cl)cc3)no2)cc1 | 1 (inactive)
COc1ccc(CC(=O)Nc2ccc(-c3noc(-c4ccc(F)cc4)n3)cc2)cc1 | 1 (inactive)
CCOc1nc(-c2ccccc2)ccc1-c1noc(-c2cccc(C)c2)n1 | 1 (inactive)
O=C(c1ccccc1-c1nc(-c2ccccc2Cl)no1)N1CCCCC1 | 1 (inactive)
CCCCC(=O)Nc1ccccc1-c1nc(-c2cccnc2)no1 | 1 (inactive)
Ic1ccc(CSc2nnc(-c3ccco3)o2)cc1 | 1 (inactive)

Structure (SMILES) | proportion of mobile C. elegans dauer larvae
Cc1ccc(-c2nnc(SCc3ccccc3Cl)o2)cc1 | 1 (inactive)
CCn1c(SCc2ccc(OC)cc2)nnc1-c1ccco1 | 1 (inactive)
FC(F)(F)c1cccc(-c2noc(-c3cccnc3)n2)c1 | 1 (inactive)
Cn1cc(C(=O)CSc2nnc(-c3cccc(Cl)c3)o2)c2ccccc21 | 1 (inactive)
Brc1ccccc1-c1nc(-c2ccncc2)no1 | 0.274 (active)
COc1cccc(-c2nnc(SCc3ccccc3)o2)c1 | 1 (inactive)
CCc1ccc(OCc2nc(-c3ccccn3)no2)cc1 | 1 (inactive)
COc1ccc(-c2noc(-c3ccc(Cl)cc3Cl)n2)cc1 | 1 (inactive)
Brc1ccc(-c2noc(-c3ccco3)n2)cc1 | 0 (active)
CC(C)C(=O)Nc1ccccc1-c1nc(-c2ccncc2)no1 | 1 (inactive)
Cc1nc(CSc2nnc(-c3ccc(Cl)cc3)o2)cs1 | 1 (inactive)
CCCc1nnc(SCc2nnc(-c3ccccc3)o2)o1 | 1 (inactive)
COc1ccc(CCC(=O)Nc2ccc(-c3noc(-c4ccc(F)cc4)n3)cc2)cc1 | 1 (inactive)
COc1ccccc1-c1noc(-c2ccc(C(C)(C)C)cc2)n1 | 1 (inactive)
O=C(CSc1nnc(-c2ccccc2)o1)Nc1ccc(F)cc1F | 1 (inactive)
Brc1ccc(-c2noc(COc3ccc4c(c3)OCO4)n2)cc1 | 1 (inactive)
N#Cc1ccc(CSc2nnc(-c3ccncc3)o2)cc1 | 1 (inactive)
CC(C)(Oc1ccc(Cl)cc1)c1nc(-c2ccncc2)no1 | 1 (inactive)
Cc1cc(OCc2nc(-c3cccnc3)no2)c(C)c(C)c1Br | 1 (inactive)
CC(C)Oc1ccc(-c2nc(-c3ccccn3)no2)cc1 | 0.0263 (active)
